Measured values reported in PubChem BioAssay (NCI).
This is part of a sample that, as a whole, favours compounds with a hit. Of some 79,000 tested, about 15% had one in any assay. A number with no mark means an inactive call. Calls of active or inactive are those of the source. No stated cut-off is given here; in the data, active means growth inhibition above about 70%; inactive means the rest.

Experiment: NCI Yeast Anticancer Drug Screen. Data for the mec2-1 strain (AID 157)
Details: S. cerevisiae mec2-1 strain, at 50.0 µM, stronger effect = higher value
Procedure, shortened: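 Strain: mec2-1 (DNA repair/cell cycle alteration). Compound exposure, then growth measured; inhibition expressed relative to vehicle.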

| Structure (SMILES) | growth inhibition |
| --- | --- |
| COc1ccc(Cc2nc3ccccc3s2)cc1OC | 92.8% (active) |
| CN(NC(=O)c1cccs1)C1=NCCCN1 | -4.9% |
| Cc1cccc2c1C(=O)N(CC[P+](c1ccccc1)(c1ccccc1)c1ccccc1)C2=O | 70.3% (active) |
| CCc1cc2c(cc1O)CC[C@@H]1[C@@H]2CC[C@]2(C)[C@@H](O)CC[C@@H]12 | 92% (active) |
| C[n+]1c2ccc(Cl)cc2nc2cc(-c3ccccc3)ccc21 | 99% (active) |
| CCCCCN=Cc1c(O)c(O)c(C(C)C)c2cc(C)c(-c3c(C)cc4c(C(C)C)c(O)c(O)c(C=NCCCCC)c4c3O)c(O)c12 | 62.9% |
| CCOC1(c2ccccc2)c2ccccc2S(=O)(=O)N1C (stereo not given) | 0.95% |
| CCN(CC)CCNc1ccc(C)c2sc3ccc(OC)cc3c(=O)c12 | 89.2% (active) |
| Cc1nc2c(cnn2-c2ccccc2)c(=O)o1 | 2.25% |
| O=S(=O)(c1ccc(NC(=S)NCc2ccncc2)cc1)N1CCCCC1 | -13.6% |
| Nc1nn2c(C(Br)Br)cc(C(Br)Br)nc2c1[N+](=O)[O-] | 99.5% (active) |
| O=C1C=CC(=O)N1c1ccccc1 (tested in a mixture with another compound) | 92.8% (active) |
| O=C(O)CCSc1ncnc2nc[nH]c12 | -12.8% |
| COc1cccc(=O)cc1 | 26.4% |
| CCN(CC)CCCC(=O)Nc1cc(OC)cc2cccnc12 | 6.3% |
| COc1ccc(C2SCC(=O)N2c2ccc(-c3ccc(-n4c(-c5ccccc5)nc5ccccc5c4=O)cc3)cc2)cc1 (stereo not given) | 34.1% |
| CC(=O)OC(C#N)CC(C)(C)/[N+]([O-])=[N+](\[O-])C(C)(C)CC(C#N)OC(C)=O (stereo not given) | 43.5% |
| ICCCCCCCCCC[n+]1ccc2ccccc2c1 | 89.8% (active) |
| CCCCCc1[nH]nc(C(=O)OC)c1N=NN1CCOCC1 | 99.6% (active) |
| Clc1ccc(C(c2ccc(Cl)cc2)c2cncnc2)cc1 | 90% (active) |

| Structure (SMILES) | growth inhibition |
| --- | --- |
| CC1=C(C(=O)Nc2cccc(Cl)c2)C(c2ccc([N+](=O)[O-])cc2)C(C(=O)Nc2cccc(Cl)c2)=C(C)N1 | 81.8% (active) |
| NC1=NC(c2ccccc2)CC(c2cc(Cl)cc(Br)c2O)=N1 (stereo not given) | 13.4% |
| CC(NNC(=S)NCc1ccccc1)c1cc2ccccc2cn1 (stereo not given) | 80.8% (active) |
| C=CCOC(=O)CC(O)C(=O)OCC=C (stereo not given) | -12.7% |
| OC(C(=Nc1ccccc1)c1ccccc1)c1ccccc1 (stereo not given) | 98.6% (active) |
| C=CC1(NC(=O)c2ccccc2)CCC(C(C)(C)C)CC1 (stereo not given) | -0.2% |
| O=C(Nc1ccccc1-c1nn(CN2CCNCC2)c(=S)n(CN2CCNCC2)c1=O)C(F)(F)F | 25.9% |
| CCN(CC)CCOc1c(I)cc(I)cc1I | 82.4% (active) |
| CCN(CC)CC(O)c1ccnc2c(O)cccc12 (stereo not given) | 20.6% |
| O=[N+]([O-])c1ccc(-c2nc(/C=N/N3CCCCC3)cs2)o1 | 43.5% |
| O=C(CCn1[nH]c(=O)c(Cl)c(Cl)c1=O)NNc1ccc([N+](=O)[O-])cc1[N+](=O)[O-] | -4.7% |
| COc1ccc(-c2c(CO)cc(OC)c(OC)c2OC)c(CO)c1 | 98.8% (active) |
| C(=C\c1cnnc2ccccc12)/c1ccco1 | 20.4% |
| CCCCCCCCNc1ccc(Cl)cc1 | 93% (active) |
| Cc1ccc2ccc(C(Nc3ccccc3)c3ccncc3)c(O)c2n1 (stereo not given) | 82.8% (active) |
| c1ccc(C2=NOC3(c4ccccc4)SC4CCCCC4CN23)cc1 (stereo not given) | 93.7% (active) |
| COc1ccc(C(=O)Nc2ccccc2[N+](=O)[O-])cc1 | 8.3% |
| CC(=O)CC(C)=NCCN=C(C)CC(C)=O.[Pd] | 67.2% |
| Cc1cc2oc3c(ccc(=O)n3C)c(=O)c2c(C)c1Cl | 29.4% |
| CCCOc1ccc(/C=N/NC(N)=S)cc1 | 59.5% |

Experiment: NCI Yeast Anticancer Drug Screen. Data for the sgs1 mgt1 strain (AID 161);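 further: 0% = growth of cultures given vehicle only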
Details: S. cerevisiae sgs1 mgt1 strain, at 5.0 µM (retest, dose inferred, filed as 0.5), stronger effect = higher value
Procedure, shortened: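 Genetically altered yeast, compound exposure, growth inhibition relative to vehicle.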

| Structure (SMILES) | growth inhibition |
| --- | --- |
| COc1ccc(Cc2nc3ccccc3s2)cc1OC | 61% |
| CN(NC(=O)c1cccs1)C1=NCCCN1 | 65% |
| Cc1cccc2c1C(=O)N(CC[P+](c1ccccc1)(c1ccccc1)c1ccccc1)C2=O | 70% (active) |
| CCc1cc2c(cc1O)CC[C@@H]1[C@@H]2CC[C@]2(C)[C@@H](O)CC[C@@H]12 | -17% |
| C[n+]1c2ccc(Cl)cc2nc2cc(-c3ccccc3)ccc21 | 32% |
| CCOC1(c2ccccc2)c2ccccc2S(=O)(=O)N1C (stereo not given) | 14% |
| CCN(CC)CCNc1ccc(C)c2sc3ccc(OC)cc3c(=O)c12 | 23% |
| Cc1nc2c(cnn2-c2ccccc2)c(=O)o1 | -57% |
| O=C1C=CC(=O)N1c1ccccc1 (tested in a mixture with another compound) | 0% |
| COc1cccc(=O)cc1 | 11% |
| CCN(CC)CCCC(=O)Nc1cc(OC)cc2cccnc12 | 8% |
| COc1ccc(C2SCC(=O)N2c2ccc(-c3ccc(-n4c(-c5ccccc5)nc5ccccc5c4=O)cc3)cc2)cc1 (stereo not given) | 7% |
| CC(=O)OC(C#N)CC(C)(C)/[N+]([O-])=[N+](\[O-])C(C)(C)CC(C#N)OC(C)=O (stereo not given) | 8% |
| CCCCCc1[nH]nc(C(=O)OC)c1N=NN1CCOCC1 | 62% |
| Clc1ccc(C(c2ccc(Cl)cc2)c2cncnc2)cc1 | 15% |
| CC1=C(C(=O)Nc2cccc(Cl)c2)C(c2ccc([N+](=O)[O-])cc2)C(C(=O)Nc2cccc(Cl)c2)=C(C)N1 | 34% |
| NC1=NC(c2ccccc2)CC(c2cc(Cl)cc(Br)c2O)=N1 (stereo not given) | -1% |
| CC(NNC(=S)NCc1ccccc1)c1cc2ccccc2cn1 (stereo not given) | 14% |
| C=CCOC(=O)CC(O)C(=O)OCC=C (stereo not given) | -1% |
| OC(C(=Nc1ccccc1)c1ccccc1)c1ccccc1 (stereo not given) | 1% |
| O=C(Nc1ccccc1-c1nn(CN2CCNCC2)c(=S)n(CN2CCNCC2)c1=O)C(F)(F)F | -2% |
| CCN(CC)CCOc1c(I)cc(I)cc1I | 12% |
| CCN(CC)CC(O)c1ccnc2c(O)cccc12 (stereo not given) | -2% |
| O=[N+]([O-])c1ccc(-c2nc(/C=N/N3CCCCC3)cs2)o1 | 17% |
| O=C(CCn1[nH]c(=O)c(Cl)c(Cl)c1=O)NNc1ccc([N+](=O)[O-])cc1[N+](=O)[O-] | 1% |
| COc1ccc(-c2c(CO)cc(OC)c(OC)c2OC)c(CO)c1 | -5% |
| CCCCCCCCNc1ccc(Cl)cc1 | 49% |
| COc1ccc(C(=O)Nc2ccccc2[N+](=O)[O-])cc1 | -13% |
| CC(=O)CC(C)=NCCN=C(C)CC(C)=O.[Pd] | 0% |
| Cc1cc2oc3c(ccc(=O)n3C)c(=O)c2c(C)c1Cl | 22% |
